Measurements taken from PubChem BioAssay (NCATS).
Inconclusive results are not listed. Activity calls are given as the source filed them. Calls come from the whole dose curve; as a rule, active = well fitted curve in the direction sought with a large enough effect; inconclusive = small, poorly fitted or top-dose-only effect, or another doubt; inactive = no such curve, though single readings can be large; an effect the other way counts as inactive or inconclusive.

How the values were obtained:
[1] = molecular target: Glutaminase kidney isoform, mitochondrial (Homo sapiens) (UniProt O94925); test: qHTS for Inhibitors of Glutaminase (GLS): LOPAC Validation (AID 624146); note: nearly all actives have a fitted effect of over 60% in size; note: potency is the fitted concentration of half-maximal effect
Sequence of Glutaminase kidney isoform, mitochondrial (Homo sapiens) (O94925 whole entry, looked up, canonical isoform): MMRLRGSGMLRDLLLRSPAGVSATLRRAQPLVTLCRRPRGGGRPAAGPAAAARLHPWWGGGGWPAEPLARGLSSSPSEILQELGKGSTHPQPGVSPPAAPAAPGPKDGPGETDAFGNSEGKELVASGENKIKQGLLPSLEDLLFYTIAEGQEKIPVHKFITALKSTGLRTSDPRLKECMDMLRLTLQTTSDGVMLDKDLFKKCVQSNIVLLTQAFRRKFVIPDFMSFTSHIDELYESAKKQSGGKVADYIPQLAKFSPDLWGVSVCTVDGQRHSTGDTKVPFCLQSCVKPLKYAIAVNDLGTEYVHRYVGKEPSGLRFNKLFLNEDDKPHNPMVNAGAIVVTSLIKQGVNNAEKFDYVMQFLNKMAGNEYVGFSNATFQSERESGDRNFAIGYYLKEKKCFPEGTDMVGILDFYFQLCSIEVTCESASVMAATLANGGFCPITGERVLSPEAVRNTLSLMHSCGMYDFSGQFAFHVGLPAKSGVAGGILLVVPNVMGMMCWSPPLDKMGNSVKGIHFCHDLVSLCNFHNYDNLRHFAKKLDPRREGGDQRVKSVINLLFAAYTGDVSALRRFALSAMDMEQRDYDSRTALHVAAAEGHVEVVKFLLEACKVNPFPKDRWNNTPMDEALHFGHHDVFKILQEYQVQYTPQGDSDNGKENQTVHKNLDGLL
How it was run: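 hKGA in 45 mM KH2PO4 (pH 8.2), 0.02% Tween-20 with compound, then 1mM L-Glutamine (stock as added) plus glutamate oxidase/HRP/Amplex red coupling mix. Fluorescence read initially and after 30 min at RT; signal change reflects glutamate formation.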

[2] = qHTS of Trypanosoma Brucei Inhibitors: LOPAC Validation (AID 624147)
How it was run: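 T. brucei PYK with substrate was exposed to pin-transferred compounds across a concentration series, then started with 130 uM ADP (final). After 45 min at room temperature, Kinase-Glo Plus luminescence was read, normalized and curve-fitted.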

[3] = molecular target: Glucagon-like peptide 1 receptor (Homo sapiens) (UniProt P43220); test: qHTS of GLP-1 Receptor Agonists: LOPAC Validation (AID 624148);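 note: higher luminescence signal means agonism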
Sequence of Glucagon-like peptide 1 receptor (Homo sapiens) (P43220 whole entry, looked up): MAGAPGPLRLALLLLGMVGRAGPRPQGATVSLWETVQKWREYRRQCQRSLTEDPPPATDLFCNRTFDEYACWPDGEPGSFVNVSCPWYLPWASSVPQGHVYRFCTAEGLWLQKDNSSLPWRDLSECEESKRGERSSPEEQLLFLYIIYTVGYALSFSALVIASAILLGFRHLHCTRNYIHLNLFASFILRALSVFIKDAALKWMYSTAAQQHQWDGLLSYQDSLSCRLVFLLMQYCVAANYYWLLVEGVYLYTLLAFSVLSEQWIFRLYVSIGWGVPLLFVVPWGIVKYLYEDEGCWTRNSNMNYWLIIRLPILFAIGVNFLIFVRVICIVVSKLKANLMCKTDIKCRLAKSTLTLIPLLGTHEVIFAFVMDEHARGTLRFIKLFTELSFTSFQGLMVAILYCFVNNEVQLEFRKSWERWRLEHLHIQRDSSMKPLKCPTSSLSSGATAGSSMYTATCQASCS
How it was run: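 HEK293 cells stably co-expressing GLP-1R and a cAMP-responsive luciferase reporter, plated 12 hours before compound, then incubated 4-6 hr at 37 deg C. Luminescence read 12 min after detection reagent.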

[4] = qHTS of Nrf2 Activators: LOPAC Validation (AID 624149)
How it was run: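 AREc32_Fluc cells, 1000/well, OPTI-MEM + 5% FBS, o/n 37 deg C 5% CO2; compound pin-transfer, 24 hr 37 deg C; Steady-Glo 30 min RT, luminescence read.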

[5] = HTS Assay for Allosteric Antagonists of the Human D2 Dopamine Receptor: Hit Validation in HTRF (AID 624455)
How it was run: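 HTRF read-out; cells stably expressing D1 receptor; hits scored for inhibition of D1-mediated response. Primary screen: calcium flux, force-coupled inducible Hek293 Trex D2 line, antagonism vs EC80 dopamine.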

Measured: Potency

CC[C@@H](C)[C@H]1O[C@]2(CC[C@H]1C)C[C@@H]1C[C@@H](CC=C(C)[C@@H](O[C@H]3C[C@H](OC)[C@@H](O[C@H]4C[C@H](OC)[C@@H](O)[C@H](C)O4)[C@H](C)O3)[C@@H](C)C=CC=C3CO[C@@H]4[C@H](O)C(C)=C[C@@H](C(=O)O1)[C@]34O)O2
inactive: all assays above

CCCCCCCCCCCCCCCCCC(=O)OC(CC(=O)O)C[N+](C)(C)C (stereo not given)
inactive: all assays above

COc1ccccc1CNCCCCCCNCCCCCCCCNCCCCCCNCc1ccccc1OC
inactive: all assays above

CC(=O)N[C@H](C(=O)O)C(C)(C)SN=O
inactive: all assays above

O=C(O)CC1CC(c2ccccc2)=NO1 (stereo not given)
inactive: all assays above

NCCCS(=O)(=O)O
inactive: all assays above

O=C(O)c1cc([N+](=O)[O-])ccc1NCCCc1ccccc1
inactive: all assays above

O=C(O)CCCC[C@@H]1CCSS1
inactive: all assays above

O=C(c1cc(O)c(O)c([N+](=O)[O-])c1)c1ccccc1F
active: [1] 4.47 µM
inactive: all other assays above

Cc1ccc(C(=O)O[C@H](C(=O)O)[C@@H](OC(=O)c2ccc(C)cc2)C(=O)O)cc1 (tested in a mixture with another compound)
inactive: all assays above

O=C(CCCCCN1CCN(c2ccccc2-c2ccccc2)CC1)NC1CCCc2ccccc21 (stereo not given)
inactive: all assays above

NCCNC(=O)c1ncsc1-c1cccc(F)c1
inactive: all assays above

COc1ccccc1N1CCN(CCN(C(=O)c2ccc(I)cc2)c2ccccn2)CC1
inactive: all assays above

C[C@@H](NC(=O)/C(C#N)=C/c1ccc(O)c(O)c1)c1ccccc1
active: [1] 1 µM
inactive: all other assays above

Ic1ccc(N2CCN(Cc3c[nH]c4ncccc34)CC2)cc1
inactive: all assays above

C[C@@H](CN1CCC(Cc2ccccc2)CC1)[C@@H](O)c1ccc(O)cc1
inactive: all assays above

COC(=O)c1c(C)[nH]c(C)c1C(=O)c1ccccc1Cc1ccccc1
inactive: all assays above

CC1CN(S(=O)(=O)c2cccc3cnccc23)CCN1 (stereo not given)
inactive: all assays above

Nc1nc(SCc2ccc([N+](=O)[O-])cc2)c2ncn([C@@H]3O[C@H](CO)[C@@H](O)[C@H]3O)c2n1
inactive: all assays above

NCCCCCCCCCCN
inactive: all assays above

CC(C)Cc1ccc([C@H](C)C(=O)O)cc1
inactive: all assays above

O=c1[nH]c2cc(C(F)(F)F)ccc2n1-c1cc(C(F)(F)F)ccc1O
inactive: all assays above

Cc1nc2sccn2c(=O)c1CCN1CCC(=C(c2ccccc2)c2ccc(F)cc2)CC1
inactive: all assays above

C[N+](C)(C)CCOP(=O)(O)OP(=O)([O-])OC[C@H]1O[C@@H](n2ccc(N)nc2=O)[C@H](O)[C@@H]1O
inactive: all assays above

CCN1/C(=C/C(C)=O)Sc2ccc(OC)cc21
inactive: all assays above

N#C/C(=C\c1ccc(O)c(O)c1)C(=O)NCc1ccccc1
active: [1] 0.562 µM
inactive: all other assays above

NCC1OC(O[C@H]2[C@H](O)[C@@H](OC3C(O)C(N)CC(N)C3OC3OC(CO)C(O)C(O)C3N)O[C@@H]2CO)C(N)C(O)C1O (stereo not given in full)
inactive: all assays above

O=C(O)[C@@H]1C[C@H](C(=O)O)N1
inactive: all assays above

N#C/C(=C\c1c[nH]c2ccccc12)C(=O)c1ccc(O)c(O)c1
active: [1] 1.12 µM
inactive: all other assays above
